HT1080 IDH1KD tx – HT-1080 IDH1 knockdown cell toxicity (counter line) | 2% of 360,000 active | HT-1080 IDH1 knockdown viability, ATP luminescence, 48 h | AID 686971 | Potency, µM (titrated, usually from 46.1 µM), without a hit: at the highest dose activity, negative = toxicity, hits mostly cytotoxic;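 also: potency is read from the fitted curve at half-maximal effect; 0% = DMSO wells and -100% = cell-free medium wells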
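Luminescent ATP read-out (CellTiter-Glo, 10 min at room temperature) after 48 h compound exposure at 37 °C gave viability of IDH1-knockdown HT-1080 cells. Activity was normalised to DMSO and cell-free wells, then fitted as concentration-response curves.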
TDP1 cell CPT – growth inhibition of DT40 Tdp1-/-;hTDP1 cells with camptothecin (screen for TDP1 inhibitors); chicken DT40 Tdp1-/-;hTDP1 cells + 20 nM CPT, ATP luminescence, 48 h; Potency, µM (highest dose often 46.2 µM), for inactives: at the highest dose activity change, negative = growth inhibition, actives largely listed as inhibitors; 12% of 420,000 active; AID 686979; also: potency is read from the fitted curve at half-maximal effect; nearly all actives have a fitted effect of over 55% in size
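Chicken DT40 Tdp1-/- cells complemented with human TDP1, 400 cells/well, exposed to compounds plus 20 nM camptothecin for at least 48 h at 37 C; viability read as ATP content by CellTiter-Glo luminescence.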
IL-1B inflam inh – inflammasome signaling inhibition, IL-1 beta readout | THP-1 LPS/ATP IL-1B secretion, AlphaLISA, 16 h; hits give low values | activity change, % at 57.5 µM | 4.7% of 360,000 active | AID 743279; in the data active = activity change below about -50%; inconclusive = mostly about -30% to -49%
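THP-1 cells pretreated 1 hr with compounds (up to 57.5 uM final), then stimulated with LPS (250 ng/mL final) plus ATP (1.25 mM final); secreted IL-1B measured by AlphaLISA after 16 hr, decreased signal indicating inhibition.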
12-LOX inh – ALOX12 (human) lipoxygenase inhibition; P18054; purified 12hLO, xylenol orange hydroperoxide absorbance; Potency, µM (highest dose often 108 µM), without a hit: top-dose activity change, negative = inhibition, usual class: inhibitors; 1.1% of 580,000 active; AID 1671190; also: potency is read from the fitted curve at half-maximal effect
Target sequence (P18054 whole entry, looked up): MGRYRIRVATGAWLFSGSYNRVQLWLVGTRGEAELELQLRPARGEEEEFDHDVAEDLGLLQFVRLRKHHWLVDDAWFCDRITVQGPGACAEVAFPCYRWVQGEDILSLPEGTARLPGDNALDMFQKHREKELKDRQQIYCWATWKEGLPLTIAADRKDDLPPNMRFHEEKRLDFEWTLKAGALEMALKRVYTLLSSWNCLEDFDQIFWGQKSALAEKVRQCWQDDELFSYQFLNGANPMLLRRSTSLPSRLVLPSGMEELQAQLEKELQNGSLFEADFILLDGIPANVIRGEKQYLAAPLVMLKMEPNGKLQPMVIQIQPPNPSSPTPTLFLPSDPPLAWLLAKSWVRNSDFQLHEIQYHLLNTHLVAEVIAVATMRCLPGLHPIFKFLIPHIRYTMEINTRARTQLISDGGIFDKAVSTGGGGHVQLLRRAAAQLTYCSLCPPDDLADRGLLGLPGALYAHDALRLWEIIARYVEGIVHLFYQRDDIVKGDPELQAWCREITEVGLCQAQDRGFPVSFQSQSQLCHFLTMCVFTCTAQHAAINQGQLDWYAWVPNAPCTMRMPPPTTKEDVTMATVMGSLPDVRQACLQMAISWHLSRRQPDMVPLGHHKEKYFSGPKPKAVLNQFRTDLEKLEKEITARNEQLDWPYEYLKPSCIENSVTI
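Purified human 12hLO at 150 nM in 25 mM Hepes, 0.01% Triton X-100, pH 7.0, preincubated 15 min at room temperature with compound. Reaction started with 40 uM arachidonic acid, 30 min at room temperature. Hydroperoxide measured by Fe-xylenol orange, 573/405 nm absorbance ratio.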
HT1080-NT tox – kills 2HG-producing HT-1080-NT fibrosarcoma cells; HT-1080-NT fibrosarcoma viability, CellTiter-Glo ATP luminescence, 48 h; Potency, µM (top dose mostly 46.1 µM), for inactives: at the top dose activity, negative = less viability, usual class: cytotoxic; 1.6% of 360,000 active; AID 686970;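 also: NT is the 2HG producing partner of a matched IDH1 knockdown line; potency is read from the fitted curve at half-maximal effect; 0% = DMSO-treated cells and -100% = media-only wells without cells; nearly all actives have a fitted effect of over 55% in size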
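Viability by CellTiter-Glo luminescence after 48 h compound exposure at 37C of HT-1080-NT cells (750/well, RPMI, 5% FBS). % activity scaled between DMSO wells and medium-only wells, then curve-fitted and categorized by curve class.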
TDP1 cell noCPT – qHTS for Inhibitors of human tyrosyl-DNA phosphodiesterase 1 (TDP1): qHTS in cells in absence of CPT | 15% of 420,000 active | Potency, µM (titrated, usually from 46.2 µM), for the others: at the highest dose activity change, negative = growth inhibition, hits mostly inhibitors | AID 686978, 2013 | DT40 Tdp1-/- hTDP1 cells, no CPT, ATP luminescence, 48 h; also: potency is read from the fitted curve at half-maximal effect; nearly all actives have a fitted effect of over 55% in size
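Compound effects on proliferation are scored in DT40 Tdp1-/-;hTDP1 cells in the absence of CPT. ATP levels (CellTiter-Glo luminescence) are recorded after a ≥48 hr, 37 °C incubation.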
* marks the source's active call; other numbers are inactive results; ? = inconclusive; nt = no result given; [ ] = remark or other dose. This is one part of a sample in which hits are shown more often than they occur. Unless noted, calls follow the shape of the dose curve; as a rule, active = well fitted curve in the direction sought with a large enough effect; inconclusive = small, poorly fitted or top-dose-only effect, or another doubt; inactive = no such curve, though single readings can be large; an effect the other way counts as inactive or inconclusive. Unless noted, % is scaled to controls: 0 for no effect and ±100 for the full control effect.

SMILES | HT1080 IDH1KD tx | TDP1 cell CPT | IL-1B inflam inh | 12-LOX inh | HT1080-NT tox | TDP1 cell noCPT
CCn1c(=O)cc(OCC(=O)Nc2ccc(C)cn2)c2ccccc21 | 7.1% | ? | 27.2 | 0.0% | -0.1% | ?
CCOC(=O)N1CCC2CC1c1cc(-c3cccc(OC)c3)ccc12 (stereo unspecified) | -7.2% | ? | 26.3 | -7.5% | -0.5% | ?
CCCCNC(=O)c1cc2n(n1)CCCN(Cc1ccc(C)cc1)C2=O | nt | ? | nt | -15.6% | nt | ?
COC(=O)CC1Oc2ccc(Cl)cc2-n2cc(-c3ccccc3)nc21 (stereo unspecified) | nt | 20.6µM* | nt | -10.9% | nt | 13µM*
COCCNc1nc(NCc2ccc(C)cc2C)c2sccc2n1 | -29.2% | 14.6µM* | 2.4 | ? | -11.3% | 14.6µM*
O=[N+]([O-])c1cc(-c2cnc3ccccc3n2)ccc1Oc1ccc(Br)cc1 | -9.8% | ? | -15.3 | -22.6% | -0.3% | 13µM*
COc1ccc(S(=O)(=O)N2CCc3ccccc32)cc1C(=O)Nc1ccc(NC(C)=O)cc1 | -25.1% | ? | -10.3 | 20.3% | ? | ?
Oc1ccc(Br)cc1/C=N/n1c(C2CCCCC2)n[nH]c1=S | 20.8% | ? | 0.2 | 7.7% | 22.3% | ?
O=C(NCCCN1CCN(c2ccccc2)CC1)c1nnc(Cc2ccc(F)cc2)o1 | nt | ? | nt | -17.2% | nt | 25.9µM*
O=C(O)c1ccc(S(=O)(=O)c2ccc(Sc3ccc(C(=O)O)c(C(=O)O)c3)cc2)cc1 | 8.6% | -3.9% | 10.0 | 1.5% | 1.0% | -0.4%
N#Cc1c(-c2ccc(Cl)cc2Cl)csc1N | nt | nt | nt | 20µM* | nt | nt
CC1CCN(CCOCCOc2ccc(Cl)cc2Br)CC1 | ? | 13µM* | ? | ? | ? | 20.6µM*
CCOc1ccc(OCC(O)Cn2c(C)cc(=O)n3ncnc23)cc1 (stereo unspecified) | nt | nt | nt | 37.6% | nt | nt
CCCCOc1ccccc1C1CC(=O)Nc2cc(OC)c(OC)cc21 (stereo unspecified) | nt | ? | nt | -0.5% | nt | ?
Cc1ccccc1NC(=O)c1ccc(CN2CCC(Cc3ccccc3)CC2)cc1 | ? | ? | -82.8* | -25.4% | 23.1µM* | 20.6µM*
O=C(CNS(=O)(=O)c1ccccc1)OCC(=O)c1ccc(Br)cc1 | 2.0% | 1.9% | -4.5 | -13.7% | -2.3% | -5.2%
O=C(Nc1ccccc1Cl)c1ccccc1Oc1ccc(C(F)(F)F)cc1[N+](=O)[O-] | ? | 23.1µM* | 15.5 | ? | ? | 18.4µM*
CSc1ccc(CN2CCC2(C)C(=O)NCc2cccs2)cc1 (stereo unspecified) | -15.4% | ? | 0.0 | -3.2% | 15.1% | ?
COc1ccc(C(=O)N[C@H](C(=O)Nc2cccc(S(=O)(=O)N3CCOCC3)c2)C(C)C)cc1 | -5.0% | -27.8% | ? | -21.8% | -2.6% | 18.4µM*
O=C1NC[C@@H](CCC(=O)N2CCOCC2)N2C[C@@H](NCc3ccc(F)cc3)C[C@@H]12 | nt | nt | nt | 5.2%[176 µM] | nt | nt
Cc1ccc(CN2CCCn3nc(C(=O)NCCN(C)C)cc3C2=O)cc1 | nt | -2.9% | nt | -23.0% | nt | 0.2%
c1ccc(-c2cc3nc(NCc4cccs4)ccn3n2)cc1 | ? | -105.0% | 14.6 | -20.7% | ? | ?
O=C(Cn1nc2c(cc1=O)CCCCC2)Nc1ccc(Br)cc1 | nt | nt | nt | -8.5% | nt | nt
O=S(=O)(c1ccc(NC(=S)N/N=C/c2ccc(N3CCOCC3)cc2)cc1)N1CCOCC1 | 2.2% | 4.11µM* | 12.6 | -14.6% | 9.5% | 3.66µM*
Cc1c(C(=O)Nc2cccc(Cl)c2)c2ccccn2c1CCc1ccncc1 | ? | ? | -189.2* | -13.8% | -19.0% | 23.1µM*
SMILES | HT1080 IDH1KD tx | TDP1 cell CPT | IL-1B inflam inh | 12-LOX inh | HT1080-NT tox | TDP1 cell noCPT
O=c1[nH]c(Nc2ccccc2)nc2nccc(-c3ccco3)c12 | nt | nt | nt | 35.5µM* | nt | nt
CCOC(=O)C1=CN(Cc2ccco2)S(=O)(=O)N(CC)C1c1ccc(C(F)(F)F)cc1 (stereo unspecified) | 2.3% | 23.1µM* | -7.2 | ? | -2.7% | 16.4µM*
CCN(CC)C(=O)C1=C(C)N(Cc2ccccc2)C(=O)C(CC(=O)NCCCCc2ccccc2)C1 (stereo unspecified) | 6.8% | 23.1µM* | -8.8 | 15.8% | 6.3% | 25.9µM*
CC1(C(=O)NCCc2ccccc2)Cc2c(-c3ccccc3)ccnc2O1 (stereo unspecified) | ? | 20.6µM* | -59.1* | 12.0% | -19.3% | ?
COc1ccccc1NC(=O)COc1ccc(C(F)(F)F)cc1[N+](=O)[O-] | -16.9% | ? | 3.2 | -7.6% | -2.4% | 18.4µM*
O=c1ncn2nc(Sc3ccc(F)cc3F)ccc2c1-c1c(Cl)cccc1Cl | nt | nt | nt | 38.3%[57.4 µM] | nt | nt
O=C(COC(=O)c1ccccc1OCC(=O)Nc1ccc(Br)cc1)Nc1ccccc1 | -0.2% | ? | 12.0 | -5.0% | 2.0% | ?
CN(C)C(=O)CCc1ccc2c3c([nH]c2c1)[C@]1(C)[C@@H](C(=O)N2CCCCC2)C[C@H](CC(=O)NCC24CC5CC(CC(C5)C2)C4)C(=O)N1CC3 | -19.4% | 9.2µM* | ? | -1.6% | -17.1% | 13µM*
COC1C(=O)N(C2CCN(C(=O)NCc3ccccc3)CC2)C12CCOCC2 (stereo unspecified) | nt | nt | nt | 1.2% | nt | nt
CCCC1=[N+](CC(=O)c2ccccc2)CCn2c(C)ccc21 | -23.9% | 2.91µM* | ? | -16.9% | -0.5% | 2.06µM*
CCCc1nc2c(Cl)cc(C(F)(F)F)cn2c1Cc1ccc(OC)cc1C | -11.7% | 20.6µM* | 43.7 | 0.0% | -25.3% | 16.4µM*
N#Cc1cc(Oc2cccc3cccnc23)c(-n2nnc3ccccc32)cc1C#N | 6.31µM* | 7.08µM* | -59.3* | ? | 5.62µM* | 7.94µM*
CN1CCC(N2CCN(C3CN(Cc4ccc(F)cc4)S(=O)(=O)C3)CC2)CC1 (stereo unspecified) | 11.3% | 0.3% | 0.0 | -2.7% | 2.8% | 1.1%
COc1cc2c(c(OC)c1)C(c1ccc(Cl)cc1)C1=C(CCCC1=O)N2 (stereo unspecified) | nt | nt | nt | -23.2% | nt | nt
C/C(=C\CNc1ncnc2c1ncn2[C@@H]1O[C@H](CO)[C@@H](O)[C@H]1O)CO | nt | nt | nt | 19.3% | nt | nt
CCc1nnc2c(NCCc3ccc(OC)c(OC)c3)nc3ccccc3n12 | 20.5% | ? | -3.9 | -4.9% | ? | 16.4µM*
CC(=O)Nc1ccc(NC(=O)CN(C)CC(=O)Nc2ccccc2Br)cc1 | -9.9% | -1.2% | 91.9 | 0.4% | -3.1% | -7.4%
Cc1ccc(S(=O)(=O)c2cn(Cc3ccccc3)c3cc(N4CCCCC4)c(F)cc3c2=O)cc1 | nt | 8.2µM* | nt | -17.1% | nt | 16.4µM*

Screening results as filed in PubChem.
